# From PubChem BioAssay (NCI)
# The panel holds about 79,000 compounds, 15% with a hit somewhere; the sample as a whole holds those more often. Unmarked numbers belong to inactive results. Calls of active or inactive are those of the source. Rule as the data show it: active = growth inhibition above about 70%; inactive = the rest.
# How the values were obtained:
# [1] = NCI Yeast Anticancer Drug Screen. Data for the wt1 strain (AID 149);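 also: 0% = growth of vehicle-treated wt1 cultures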; settings: S. cerevisiae wt1 strain (SPY 50644) growth inhibition, hits give high values
# In short: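 Each compound is tested on wt1 yeast and the loss of growth versus vehicle gives the inhibition value.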
# [2] = NCI Yeast Anticancer Drug Screen. Data for the rad50EPP+ strain (AID 151);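 also: 0% = growth of vehicle-treated control cultures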; settings: S. cerevisiae rad50 mutant strain, hits give high values
# In short: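 Read-out is yeast growth inhibition relative to vehicle; cells used were the rad50EPP+ strain.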
# [3] = NCI Yeast Anticancer Drug Screen. Data for the mgt1 strain (AID 153); settings: S. cerevisiae mgt1 mutant growth inhibition, hits give high values
# In short: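 Measured: inhibition of mgt1 yeast growth by compound, normalized to vehicle-treated cultures.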
# [4] = NCI Yeast Anticancer Drug Screen. Data for the rad50 strain (AID 155);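 also: 0% = growth of vehicle-only cultures of the same strain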; settings: S. cerevisiae rad50 strain growth inhibition, hits give high values
# In short: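 Vehicle-treated cultures provide the reference for the growth inhibition reported for compound-exposed, repair-deficient yeast.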
# [5] = NCI Yeast Anticancer Drug Screen. Data for the mec2-1 strain (AID 157); settings: S. cerevisiae mec2-1 strain, hits give high values
# In short: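 Using mec2-1 yeast: add compound, measure growth, express inhibition versus vehicle-treated cultures.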
# [6] = NCI Yeast Anticancer Drug Screen. Data for the rad14 strain (AID 159);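 also: 0% = growth of vehicle-treated control cultures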; settings: S. cerevisiae rad14 strain growth inhibition, hits give high values
# In short: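 Inhibition of growth is reported for a repair-deficient yeast mutant following compound treatment, calculated relative to cultures that received vehicle.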
# [7] = NCI Yeast Anticancer Drug Screen. Data for the sgs1 mgt1 strain (AID 161);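 also: 0% = growth of cultures given vehicle only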; settings: S. cerevisiae sgs1 mgt1 strain, hits give high values
# In short: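 This yeast growth screen uses a strain with defined DNA-repair lesions; compound-treated growth is compared with vehicle-treated growth.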
# [8] = NCI Yeast Anticancer Drug Screen. Data for the CLN2oe strain (AID 163);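 also: 0% = growth of vehicle-only control cultures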; settings: S. cerevisiae CLN2oe strain, hits give high values
# In short: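 Whole-cell yeast growth assay. A strain engineered for altered cell-cycle control received compound, and inhibition relative to vehicle-treated cultures was recorded.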
# [9] = NCI Yeast Anticancer Drug Screen. Data for the cln2 rad14 strain (AID 165);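 also: 0% = growth equal to vehicle treated cultures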; settings: S. cerevisiae cln2 rad14 strain, hits give high values
# In short: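 Yeast strain cln2 rad14, bearing defects in cell cycle control and DNA repair, serves as the test system; values reflect growth inhibition compared with vehicle.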
# [10] = NCI Yeast Anticancer Drug Screen. Data for the bub3 strain (AID 167); settings: S. cerevisiae bub3 mutant strain, hits give high values
# In short: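 Mutant yeast screening strain plus compound; vehicle-treated cultures serve as the 0% inhibition reference.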
# [11] = NCI Yeast Anticancer Drug Screen. Data for the wt2 strain (AID 169); settings: S. cerevisiae wt2 strain growth inhibition, hits give high values
# In short: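 Treated yeast vs. vehicle-treated yeast: growth inhibition determined.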
# [12] = NCI Yeast Anticancer Drug Screen. Data for the mlh1 strain (AID 171);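 also: 0% = growth of vehicle-treated control cultures of the same strain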; settings: S. cerevisiae mlh1 strain growth inhibition, hits give high values
# In short: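 A yeast strain with a defined genetic lesion serves as the test organism. Cultures receive compound or vehicle, and growth is measured.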
# [13] = NCI Yeast Anticancer Drug Screen. Data for the sgs1 strain (AID 173);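 also: 0% = growth of vehicle-only control cultures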; settings: S. cerevisiae sgs1 mutant, hits give high values
# In short: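 A genetically defined yeast mutant is incubated with the test compound, and its growth is compared to that of the same strain given vehicle.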
# [14] = NCI Yeast Anticancer Drug Screen. Data for the mlh1 rad18 strain (AID 175); settings: S. cerevisiae mlh1 rad18 strain growth inhibition, hits give high values
# In short: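 Steps: expose repair-defective yeast to compound; measure growth; express inhibition against vehicle-treated controls.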
# [15] = NCI Yeast Anticancer Drug Screen. Data for the rad18 strain (AID 177); settings: S. cerevisiae rad18 mutant growth inhibition, hits give high values
# In short: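 Measured value is growth inhibition of a yeast strain bearing a DNA repair alteration, referenced to vehicle-treated cells.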
# [16] = at 5.0 µM (retest, dose inferred, filed as 0.5)
# [17] = at 50.0 µM (retest, dose inferred, filed as 5.0)
structure (smiles),measurement,setting,value
O=C(Cc1ccccc1F)NC1=C(Cl)C(=O)c2ccccc2C1=O,growth inhibition,[1]; at 1.2 µM,1%
same,growth inhibition,[1]; at 3.7 µM,0%
same,growth inhibition,[1]; at 11.0 µM,0%
same,growth inhibition,[1]; at 33.0 µM,9%
same,growth inhibition,[1]; at 100.0 µM,17%
same,growth inhibition,[2]; at 1.2 µM,40%
same,growth inhibition,[2]; at 3.7 µM,43%
same,growth inhibition,[2]; at 11.0 µM,51%
same,growth inhibition,[2]; at 33.0 µM,48%
same,growth inhibition,[2]; at 100.0 µM,59%
same,growth inhibition,[3]; at 1.2 µM,-2%
same,growth inhibition,[3]; at 3.7 µM,11%
same,growth inhibition,[3]; at 11.0 µM,8%
same,growth inhibition,[3]; at 33.0 µM,3%
same,growth inhibition,[3]; at 100.0 µM,14%
same,growth inhibition,[4]; at 1.2 µM,20%
same,growth inhibition,[4]; at 3.7 µM,26%
same,growth inhibition,[4]; [16],14%
same,growth inhibition,[4]; at 11.0 µM,13%
same,growth inhibition,[4]; at 33.0 µM,22%
same,growth inhibition,[4]; [17],4%
same,growth inhibition,[4]; at 50.0 µM,30.8%
same,growth inhibition,[4]; at 100.0 µM,37%
same,growth inhibition,[5]; at 1.2 µM,41%
same,growth inhibition,[5]; at 3.7 µM,45%
same,growth inhibition,[5]; [16],-16%
same,growth inhibition,[5]; at 11.0 µM,46%
same,growth inhibition,[5]; at 33.0 µM,55%
same,growth inhibition,[5]; [17],50%
same,growth inhibition,[5]; at 50.0 µM,-14.2%
same,growth inhibition,[5]; at 100.0 µM,69%
same,growth inhibition,[6]; at 1.2 µM,-26%
same,growth inhibition,[6]; at 3.7 µM,-12%
same,growth inhibition,[6]; at 11.0 µM,-8%
same,growth inhibition,[6]; at 33.0 µM,19%
same,growth inhibition,[6]; at 100.0 µM,38%
same,growth inhibition,[7]; [16],1%
same,growth inhibition,[7]; [17],54%
same,growth inhibition,[7]; at 50.0 µM,11.4%
same,growth inhibition,[8]; at 1.2 µM,1%
same,growth inhibition,[8]; at 3.7 µM,18%
same,growth inhibition,[8]; at 11.0 µM,19%
same,growth inhibition,[8]; at 33.0 µM,-1%
same,growth inhibition,[8]; at 100.0 µM,27%
same,growth inhibition,[9]; [16],33%
same,growth inhibition,[9]; [17],45%
same,growth inhibition,[9]; at 50.0 µM,24.3%
same,growth inhibition,[10]; at 1.2 µM,14%
same,growth inhibition,[10]; at 3.7 µM,17%
same,growth inhibition,[10]; [16],-6%
same,growth inhibition,[10]; at 11.0 µM,27%
same,growth inhibition,[10]; at 33.0 µM,47%
same,growth inhibition,[10]; [17],70% (active)
same,growth inhibition,[10]; at 50.0 µM,54%
same,growth inhibition,[10]; at 100.0 µM,73% (active)
same,growth inhibition,[11]; at 1.2 µM,-9%
same,growth inhibition,[11]; at 3.7 µM,3%
same,growth inhibition,[11]; at 11.0 µM,-8%
same,growth inhibition,[11]; at 33.0 µM,-1%
same,growth inhibition,[11]; at 100.0 µM,-4%
same,growth inhibition,[12]; at 1.2 µM,-2%
same,growth inhibition,[12]; at 3.7 µM,11%
same,growth inhibition,[12]; at 11.0 µM,8%
same,growth inhibition,[12]; at 33.0 µM,3%
same,growth inhibition,[12]; at 100.0 µM,14%
same,growth inhibition,[13]; at 1.2 µM,39%
same,growth inhibition,[13]; at 3.7 µM,35%
same,growth inhibition,[13]; at 11.0 µM,41%
same,growth inhibition,[13]; at 33.0 µM,59%
same,growth inhibition,[13]; at 100.0 µM,58%
same,growth inhibition,[14]; [16],20%
same,growth inhibition,[14]; [17],28%
same,growth inhibition,[14]; at 50.0 µM,-1.75%
same,growth inhibition,[15]; at 1.2 µM,29%
same,growth inhibition,[15]; at 3.7 µM,6%
same,growth inhibition,[15]; at 11.0 µM,25%
same,growth inhibition,[15]; at 33.0 µM,34%
same,growth inhibition,[15]; at 100.0 µM,40%
